# A549 tox: kills or reduces viability of A549 cells in Nrf2 counter-screen | A549 ARE-Fluc cells, CellTiter-Fluor viability, 18-24 h | Potency, µM (series often up to 46 µM), without a hit: at the highest dose activity change, negative = cytotoxicity, usual class: inhibitors | 390,000 tested, 0.16% active; note: potency is the fitted concentration of half-maximal effect; % is set by controls: 0 for no effect and ±100 for the full control effect
#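 A549 ARE_Fluc cells in 5% FBS OPTI-MEM were exposed to compounds in concentration-response for 18-24 h at 37 deg C. Viability was read by CellTiter-Fluor fluorescence (Ex 405/Em 525) after 30 min, before the luciferase read.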
# p53 reactivator: re-activators of mutant p53 | H1299 p53-A138V BP100-luciferase reporter, luminescence, 24 h | Potency, µM (titrated, usually from 92.2 µM), without a hit: at the top dose activity change, positive = activation, usual class: activators | 320,000 tested, 0.063% active | AID 504706; note: potency is the fitted concentration of half-maximal effect; % of control where 0% means no effect; nearly all actives have a fitted effect of over 45% in size
#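 H1299 (p53-null), stable ts p53-A138V + BP100-Luc; 1000 cells/well, Opti-MEM/10% FBS; cpd 4 pt, 1:5; 24 h, 37 deg C, 5% CO2; detection reagent 10 min RT; luminescence.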
# Nrf2 ARE act: Nrf2 pathway activation. AREc32 ARE-luciferase reporter (MCF7-derived line), luminescence, 24 h. Potency, µM (top dose mostly 46.1 µM), for inactives: at the highest dose activation, usual class: activators. 410,000 tested, 0.31% active; note: potency is the fitted concentration of half-maximal effect; % of control where 0% means no effect; nearly all actives have a fitted effect of over 65% in size
#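 Each well held 1000 AREc32 cells, which were incubated with compound for 24 hr at 37 deg C after overnight attachment, and ARE reporter activity was quantified by firefly luciferase luminescence.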
# BRCA1 expr up: activators of BRCA1 expression; MCF7-BRCA1-FFLuc reporter, luminescence, 48 h; response scale: scaled: vehicle 0%, 10 µM genistein 100%; Potency, µM (top dose mostly 46.1 µM), without a hit: at the highest dose activation, most hits filed as activators; 380,000 tested, 1.1% active; AID 624202; note: potency is the fitted concentration of half-maximal effect; nearly all actives have a fitted effect of over 80% in size
#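 First, MCF7-BRCA1-FFLuc cells (2000/well) attach for 2 h; next, compounds are pin-added and incubated 48 h at 37 °C; finally, luciferase reagent is added and luminescence read after 15 min.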
# IL2 activator: IL-2 activation | IL-2 activation reporter assay, cell-based qHTS; stimulated with anti-CD3/CD4/CD28 beads; in transgenic mouse T cells | 360,000 tested, 0.065% active | activation, % (series mostly up to about 46 µM); in the data active = activation above about 50%; inconclusive = mostly about 30% to 49%; note: 0% is about no effect
#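 Unstimulated transgenic mouse T cells preincubated 60 min with compound, then stimulated with anti-CD3/anti-CD4-coated beads plus anti-CD28 for 18 h at 37 degrees C. IL-2 response read as EGFP and DsRed fluorescence by plate cytometry.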
# Nrf2 inh: Nrf2 pathway inhibition; A549 ARE-Fluc reporter, luciferase luminescence, 18-24 h; Potency, µM (top dose mostly 46 µM), for the others: top-dose activity change, negative = inhibition, actives largely listed as inhibitors; 360,000 tested, 2.1% active; AID 504444; note: potency is the fitted concentration of half-maximal effect; % is set by controls: 0 for no effect and ±100 for the full control effect; nearly all actives have a fitted effect of over 60% in size
#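 Concentration-response testing used A549 ARE_Fluc cells at 5000 cells/well. Following an 18-24 h compound incubation, viability was read by fluorescence (Ex 405/Em 525) and luciferase output by luminescence.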
# An asterisk follows results filed as active; ? = inconclusive; . = not tested or not shown; ! = not active in a repeat; [ ] = dose if it differs, or a comment. A selection: hits, their analogues and other compounds. The true share with any hit is near 3.2%. Unless noted, calls come from the whole dose curve; as a rule, active = well fitted curve in the direction sought with a large enough effect; inconclusive = small, poorly fitted or top-dose-only effect, or another doubt; inactive = no such curve, though single readings can be large; an effect the other way counts as inactive or inconclusive.
SMILES,A549 tox,p53 reactivator,Nrf2 ARE act,BRCA1 expr up,IL2 activator,Nrf2 inh
COc1ccc(Cc2nnc(NC(=O)Nc3ccccc3OC)s2)cc1,2%,2%,4%,-23%,1,?
O=C(NCc1ccccc1)[C@]1(C(F)(F)F)C[C@H](CCCO)CCCO1,3%,.,.,.,.,-1%
Cc1ccnc(NC(=O)CCNC(=O)c2ccc(Cl)cc2)c1,0%,1%,2%,13µM*,3,?
Cc1ccc(C(=O)c2ncc[nH]2)cc1,-4%,14%,-1%,14µM*,1,?
COc1cc(C)ccc1OCCSc1nc(-c2cccc(C)c2)nc2cc(=O)[nH]n12,?,.,0%,-1%,.,?
N#Cc1ccc(OCC(O)CN2CCN(c3ncc(C(F)(F)F)cc3Cl)CC2)cc1 (centres undefined),-14%,-25%,3%,-65%,-1,18µM*
N#Cc1ccccc1Cn1cc(/C=C/[N+](=O)[O-])c2ccccc21,23µM*,-31%,-3%,-87%,-7,?
Cc1ccc(NC(=O)c2sc3nc4c(c(-c5ccco5)c3c2N)CCC4)cc1,-12%,3%,0%,-17%,22,18µM*
c1ccc2sc(N3CCOCC3)nc2c1,8%,18%,3%,8.9µM*,-1,3%
CCCCOc1ccc(C(N)=O)cc1,.,.,.,0%,.,.
CCc1cc2c(=O)n(Cc3ccco3)c(SCC(=O)NCC3CCCO3)nc2s1 (centres undefined),-14%,-7%,4%,-32%,-4,?
Cc1ccc(Nc2c(-c3ccccc3O)nc3cc(C)ccn23)cc1,5%,.,-1%,.,.,-11%
Cc1ccc(NC(=O)c2nc(S(=O)(=O)Cc3ccccc3F)ncc2Cl)cc1C,.,.,.,-29%,.,.
CCOC(=O)C1CCN(C(=O)C2COc3ccccc3C2)CC1 (centres undefined),8%,.,0%,.,.,.
CCOc1ccccc1N1C(=O)c2ccccc2N/C1=C\N1CCN(C(=O)c2ccco2)CC1,-6%,.,.,0%,.,-4%
CCCCCc1ccc(OCCC[n+]2ccccc2)c(CCCCC)c1,?,-13%,-3%,-90%,-1,13µM*
NC(=O)CC(NC(=O)Cc1ccc(Br)cc1)c1ccc(NC2CCCCCC2)c([N+](=O)[O-])c1 (centres undefined),?,-6%,-1%,-64%,0,23µM*
O=[N+]([O-])c1ccc(C2=Nc3cc(Cl)ccc3OC2)cc1,-5%,21%,13µM*,6%,0,?
CCN(CC)c1ccc(NC(=O)c2ccccc2F)cc1,-24%,40µM*,0%,-14%,6,?
CCCOC(=O)N1CCN(/[N+]([O-])=N/Oc2ccc([N+](=O)[O-])cc2[N+](=O)[O-])CC1,?,.,.,.,.,-1%
Fc1ccc(-c2nnc(-c3ccc(F)cc3)o2)cc1,6%,.,8%,2.5µM*,1,?
O=C(Nc1ncc(Cc2cccc([N+](=O)[O-])c2)s1)c1ccco1,-5%,6%,23%,?,0,?
CN(C)c1ccc(/C=C/c2nnnn2-c2ccccc2)cc1,-19%,?,2%,4µM*,0,?
C/C(=C\c1ccc(N)cc1)c1nc2ccccc2[nH]1,-1%,?,-1%,7.9µM*,0,?
COc1ccccc1NC(=O)N1CCN(c2ccc3nnc(-c4ccc(F)cc4)n3n2)CC1,-9%,6%,8%,-32%,-4,9.2µM*
Cc1noc(C(=O)Nc2ccc(F)cc2F)c1Cl,1%,14%,8%,-12%,0,?
CCOC(=O)N1CCN(C(=O)CCNS(=O)(=O)c2cc(Br)cnc2N)CC1,2%,-5%,3%,3%,-3,-17%

# Source: PubChem BioAssay (National Center for Advancing Translational Sciences (NCATS))
